Data on five compounds can be found in PubChem BioAssay.

Experiment [1] concerns Human papillomavirus type 1a protein E7 (residues 44-93). The experiment can be described thus: small molecules binding HPV E7 44-93 – biochemical, small-molecule microarray, residues 44-93, 635 nm fluorescence, primary screen (AID 1108).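 Note: E7 fragment applied at 1 µg/mL in TBST for 1 h at 4 C; score combines spot fluorescence with its signal to noise ratio.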 Particulars: fluorescence 635 nm, higher = more signal.
A short description of experiment [2]: hepatitis C replication reporter changes, two-sided – Huh7 cells, luciferase reporter, HCV replication inhibitor project, primary screen (AID 1109).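 Note: huh7 hepatoma cells harbouring a luciferase neomycin HCV replicon reporter; luciferase luminescence as measure of HCV replicon replication; test concentration not given here.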 Particulars: Huh7 HCV replicon luciferase reporter, 48 h; higher = more signal.
Experiment [3] has as its target Left-right determination factor 2 (Homo sapiens) (UniProt O00292). The experiment can be described thus: small molecules binding LEFTY2 protein – biochemical, small-molecule microarray, 635 nm fluorescence scan, primary screen (AID 1110). Conditions: higher = more signal.
The target in experiment [4] is Calmodulin-1 (Homo sapiens) (UniProt P0DP23). Description: small molecules binding calmodulin-1 with EGTA – biochemical, small-molecule microarray, Cy5-labelled CALM1, profiling panel (AID 1111).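 Note: labelled calmodulin applied in Tris saline Tween buffer holding calcium plus EGTA and DTT.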 Particulars: Cy5-CALM1 binding fluorescence, higher = more signal.
Experiment [5] has the same target. Description: small molecules binding Ca-loaded calmodulin-1 – biochemical, small-molecule microarray, Cy5-labelled CALM1, plus calcium, artefact control for SMM control-protein annotation, profiling panel (AID 1112).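 Note: score merges spot fluorescence with signal to noise from triplicate slides.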 Conditions: Cy5-CALM1 binding fluorescence, higher = more signal.
A short description of experiment [6]: probe aWnt5a binding to arrayed compounds – biochemical, biotinylated probe, 635/667 nm fluorescence, primary screen (AID 1113).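 Note: score merges 667 nm fluorescence intensity with signal-to-noise per printed feature.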 Conditions: small-molecule microarray, higher = more signal.
The nature of experiment [7]: probe aShh binding to arrayed compounds – biochemical, biotinylated probe, 635/667 nm fluorescence, primary screen (AID 1114).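 Note: probe is biotin-labelled aShh protein from a stem cell growth factor screen; measures binding of labelled protein to compounds printed on the slide; score merges feature fluorescence at 667 nm with signal-to-noise.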 Conditions: small-molecule microarray, higher = more signal.
Experiment [8] in a line: probe aNog binding to arrayed compounds – biochemical, biotinylated probe, 635/667 nm fluorescence, primary screen (AID 1115).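 Note: probe is biotinylated aNog protein used at 0.15 µg/mL for 1 h at 4 C; z-score combines 667 nm fluorescence of each spot with its signal to noise.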 Conditions: small-molecule microarray, higher = more signal.
For experiment [9], the target named is Torsin-1A-interacting protein 1 (Homo sapiens) (UniProt Q5JTV8). The experiment can be described thus: compound microarray binding of lysate hLAP1 – cell lysate, small-molecule microarray, COS7 lysate, 635/667 nm fluorescence, primary screen (AID 1116). Particulars: 635 nm fluorescence, higher = more signal.
Sequence of Torsin-1A-interacting protein 1 (Homo sapiens) (Q5JTV8 whole entry, looked up): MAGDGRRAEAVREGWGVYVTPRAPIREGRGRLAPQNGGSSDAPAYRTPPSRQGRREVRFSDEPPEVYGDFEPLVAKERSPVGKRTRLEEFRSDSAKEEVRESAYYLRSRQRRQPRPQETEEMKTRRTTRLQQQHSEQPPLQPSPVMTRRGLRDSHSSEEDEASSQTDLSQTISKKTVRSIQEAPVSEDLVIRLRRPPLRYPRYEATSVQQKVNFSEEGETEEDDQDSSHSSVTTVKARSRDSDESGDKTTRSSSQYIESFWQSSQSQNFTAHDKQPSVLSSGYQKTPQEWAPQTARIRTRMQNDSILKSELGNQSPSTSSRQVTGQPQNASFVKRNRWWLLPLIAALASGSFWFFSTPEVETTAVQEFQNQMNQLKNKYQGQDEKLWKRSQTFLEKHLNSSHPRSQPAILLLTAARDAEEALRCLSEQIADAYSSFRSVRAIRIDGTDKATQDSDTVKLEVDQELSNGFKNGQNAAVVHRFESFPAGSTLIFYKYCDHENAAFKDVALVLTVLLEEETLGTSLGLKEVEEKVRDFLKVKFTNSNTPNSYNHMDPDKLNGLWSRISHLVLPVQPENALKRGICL
The target in experiment [10] is Alpha-bungarotoxin (Bungarus multicinctus) (UniProt P60615). The experiment can be described thus: compounds binding labelled alpha-BTX control protein – biochemical, small-molecule microarray, Alexa647 label, 635/667 nm fluorescence, artefact control for SMM control protein annotation, profiling panel (AID 1117). Particulars: alpha-BTX-A647 binding fluorescence, higher = more signal.
Sequence of Alpha-bungarotoxin (Bungarus multicinctus) (P60615 whole entry, looked up): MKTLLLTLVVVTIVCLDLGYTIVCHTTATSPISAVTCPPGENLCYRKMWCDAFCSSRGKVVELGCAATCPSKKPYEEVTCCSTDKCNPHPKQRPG

In experiment [11] the target is Albumin (Bos taurus) (UniProt P02769). Description: compounds binding labelled BSA control protein – biochemical, small-molecule microarray, Alexa647 label, 635/667 nm fluorescence, artefact control for SMM control protein annotation, profiling panel (AID 1118).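 Note: score merges 667 nm emission intensity and signal-to-noise per printed compound spot.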 Conditions: BSA-A647 binding, fluorescence 635 nm, higher = more signal.
Sequence of Albumin (Bos taurus) (P02769 whole entry, looked up): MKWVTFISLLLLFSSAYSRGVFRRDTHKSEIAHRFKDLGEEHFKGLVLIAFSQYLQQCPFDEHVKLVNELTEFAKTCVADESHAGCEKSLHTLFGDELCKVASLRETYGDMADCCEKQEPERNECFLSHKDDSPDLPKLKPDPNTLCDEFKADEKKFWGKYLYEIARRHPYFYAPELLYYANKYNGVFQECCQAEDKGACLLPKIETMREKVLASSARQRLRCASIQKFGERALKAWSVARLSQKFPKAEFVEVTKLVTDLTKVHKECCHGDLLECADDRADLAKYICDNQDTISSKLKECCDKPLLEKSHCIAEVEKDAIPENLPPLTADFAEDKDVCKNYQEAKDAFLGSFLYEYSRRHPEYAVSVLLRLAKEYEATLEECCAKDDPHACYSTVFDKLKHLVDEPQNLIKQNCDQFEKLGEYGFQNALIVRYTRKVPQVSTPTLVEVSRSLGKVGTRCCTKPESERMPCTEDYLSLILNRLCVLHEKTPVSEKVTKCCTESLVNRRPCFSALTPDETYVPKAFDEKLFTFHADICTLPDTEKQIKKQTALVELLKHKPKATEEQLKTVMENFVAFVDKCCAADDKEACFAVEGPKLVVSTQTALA
Experiment [12] can be described thus: probe aXIP binding to arrayed compounds – biochemical, NeuroSMM set, 635/667 nm fluorescence, primary screen (AID 1119).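 Note: probe is the protein aXip251-270 applied at 1 µg/mL to compound-printed slides; binding of probe to printed compounds measured as 667 nm fluorescence plus signal to noise.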 Conditions: small-molecule microarray, higher = more signal, called active from +8 up or from −8 down.
Experiment [13] can be described thus: probe aNOTCH3 binding on compound microarray – biochemical, small-molecule microarray, 635/667 nm fluorescence, primary screen (AID 1120).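 Note: probe is a biotin-tagged antibody raised against NOTCH3 rather than NOTCH3 protein; score merges spot fluorescence near 667 nm with spot signal to noise.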 Conditions: higher = more signal.
The nature of experiment [14]: probe aNOTCH2 binding on compound microarray – biochemical, small-molecule microarray, 635/667 nm fluorescence, primary screen (AID 1121).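 Note: score merges feature fluorescence read at 667 nm with its signal to noise.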 Particulars: higher = more signal.
The target in experiment [15] is Carbonic anhydrase 2 (Homo sapiens) (UniProt P00918). Description: compounds binding carbonic anhydrase 2 – biochemical, small-molecule microarray, Alexa647-labelled CAII, profiling panel (AID 1122). Particulars: CAII-A647 binding fluorescence, higher = more signal.
A short description of experiment [16]: COS7 lysate on small-molecule microarray, probe aHis, 635 nm (AID 1123).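 Note: z-score combines 667nm fluorescence intensity with signal-to-noise per printed compound spot.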 Particulars: COS7 cell lysate, fluorescence, higher = more signal.
A short description of experiment [17]: probe aLAP1 signal on lysate-treated microarray – cell lysate, small-molecule microarray, COS7 lysate, primary screen (AID 1124).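 Note: lysate comes from COS7 cells expressing LAP1 and is applied at 0.3 µg/mL; score merges spot fluorescence near 667 nm with signal-to-noise over triplicate slides.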 Conditions: probe aLAP1, fluorescence, higher = more signal.
For experiment [18], the system named is Sam68 (KHDRBS1). The experiment can be described thus: compounds binding KHDRBS1 protein – biochemical, small-molecule microarray, 635 nm fluorescence, primary screen (AID 1125).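 Note: score merges 667 nm channel intensity with signal to noise over triplicate slides.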 Conditions: higher = more signal.
The test system of experiment [19] is Chordin-like protein 2 (CHRDL2). Description: compounds binding chordin-like 2 – biochemical, small-molecule microarray, 635 nm fluorescence, primary screen (AID 1126).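 Note: printed compound slides probed with Chrdl2 protein at 4 µg/mL for 1 h at 4 C; score merges 667 nm emission intensity with signal to noise over three replicate slides.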 Particulars: fluorescence 635 nm, higher = more signal.
In experiment [20] the target is Concanavalin-A (Canavalia ensiformis) (UniProt P02866). The experiment can be described thus: compounds binding concanavalin A lectin – biochemical, small-molecule microarray, Alexa647 label, 635 nm, artefact control for SMM control protein annotation, primary screen (AID 1127).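 Note: z combines 667 nm emission intensity with signal-to-noise across three replicate slides.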 Conditions: ConA-A647 binding fluorescence, higher = more signal.
Sequence of Concanavalin-A (Canavalia ensiformis) (P02866 whole entry, looked up): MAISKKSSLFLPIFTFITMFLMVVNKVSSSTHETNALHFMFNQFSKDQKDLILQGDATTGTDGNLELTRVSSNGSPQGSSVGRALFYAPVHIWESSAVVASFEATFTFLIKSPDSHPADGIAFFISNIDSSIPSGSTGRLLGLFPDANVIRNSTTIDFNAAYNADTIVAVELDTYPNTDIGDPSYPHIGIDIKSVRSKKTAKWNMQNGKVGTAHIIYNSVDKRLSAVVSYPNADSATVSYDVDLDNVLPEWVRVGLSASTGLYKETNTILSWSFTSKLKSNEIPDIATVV

Activity calls are given as the source filed them.

Sequence of Left-right determination factor 2 (Homo sapiens) (O00292 whole entry, looked up): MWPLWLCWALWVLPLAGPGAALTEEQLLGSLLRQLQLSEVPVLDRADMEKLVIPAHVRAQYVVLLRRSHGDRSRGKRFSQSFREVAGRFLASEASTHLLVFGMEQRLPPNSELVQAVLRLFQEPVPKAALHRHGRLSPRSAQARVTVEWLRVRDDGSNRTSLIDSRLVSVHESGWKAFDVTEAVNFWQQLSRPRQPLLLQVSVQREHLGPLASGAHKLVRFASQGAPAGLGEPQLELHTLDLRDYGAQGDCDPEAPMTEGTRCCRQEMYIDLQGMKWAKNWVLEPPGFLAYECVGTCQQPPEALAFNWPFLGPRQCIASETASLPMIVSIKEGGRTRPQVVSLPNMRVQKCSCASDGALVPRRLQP

Consider `CCOC(=O)C[C@H]1[C@H](OC(=O)Cc2ccc3c(c2)OCO3)[C@@H](NC(=O)c2ccccc2)c2cc(OCCCO)ccc2N1C(=O)c1ccccc1`, for which the composite z-score is 0.487 in experiment [1]; 0.24 in [3]; 0.334 in experiment [4]; -0.469 in [5]; -0.128 in experiment [6]; -0.221 in [7]. The composite z-score in experiment [8] is -0.18; in experiment [9], 0.223; in experiment [10], 0.652; in [11], -0.359; in experiment [13], -0.0573; in [14] it was -0.121. The composite z-score in [15] came out at 0.0488; in [16], 0.525; in experiment [17], 0.379; in experiment [18] it was 0.425; in experiment [19], 0.434; in [20], 0.374. In addition, in experiment [2], the z-score was -0.183. Moreover, in [12], the composite Z-score was 0.713 (inactive).

Consider `COc1ccc([Si](C)(C)[C@@H]2[C@@H](CCO)O[C@]3(C(=O)N(Cc4ccccc4)c4ccc(N5CCCCC5=O)cc43)[C@H]2C)cc1`, for which the composite z-score in experiment [1] was 1.4; in experiment [3], 0.489; in [4], 0.972; in experiment [5], 0.0653; in experiment [6], -0.122; in experiment [7], -0.2. Also, the composite z-score in [8] is -0.352; in experiment [9] it was 0.678; in [10] it was 1.08; in [11] it was 0.375; in experiment [13] it was 0.924; in experiment [14] it was -0.108. For the same compound, the composite z-score in [15] worked out at 0.08; in experiment [16], 0.72; in experiment [17] it was 0.0284; in experiment [18], 1.31; in experiment [19] it was 0.212; in experiment [20], 1.12. In experiment [2], this compound gave a z-score of -5.21. The composite Z-score in [12] was -0.364 (inactive).

`COCCCNC(=O)[C@]1(Cc2ccccc2CN=[N+]=[N-])N=C(c2ccc(OCCCO)cc2)O[C@@H]1c1ccccc1CN=[N+]=[N-]`: the composite z-score is -0.113 in experiment [1]; 0.0705 in [3]; 1.85 in experiment [4]; 0.945 in experiment [5]; 0.19 in experiment [6]; 0.417 in [7]. For the same compound, the composite z-score came out at 1.92 in experiment [8]; 2.09 in experiment [9]; 1.3 in experiment [10]; 0.864 in [11]; 0.364 in experiment [13]; 0.309 in [14]. Further, the composite z-score in [15] is 0.613; in [16], 2.28; in [17] it was 1.09; in experiment [18] it was 1.29; in [19], -0.0479; in experiment [20] it was 1. In addition, the z-score in experiment [2] was -2.54. Besides, in [12], the composite Z-score was 0.701 (inactive).

In the case of `C[C@@H]1ON(c2ccccc2)[C@H](c2ccccc2)[C@H]1C(=O)N1C(=O)OC[C@H]1Cc1ccccc1`, the composite z-score in experiment [1] is 1.06; in [3], 0.567; in [4], -0.137; in experiment [5], -0.542; in experiment [6], 0.765; in experiment [7], -0.304. Also, the composite z-score in experiment [8] is -0.282; in experiment [9] it was 0.28; in experiment [10] it was 0.327; in experiment [11], 0.215; in [13], -0.0057; in experiment [14] it was -0.14. Besides, the composite z-score in experiment [15] was 0.303; in [16], 0.514; in [17], -0.0985; in [18], 0.885; in experiment [19], 0.447; in experiment [20], 0.603. This compound returned a z-score in experiment [2] of -0.782. The composite Z-score in [12] is 0.477 (inactive).

As to `COC(=O)[C@@]1(Cc2ccc(OC)cc2)[C@H]2c3cc(C(=O)N(C)C)n(Cc4cc(C)n(C)n4)c3C[C@H]2CN1C(=O)c1ccccc1`, the composite z-score in experiment [1] is 1.52; in [3] it was -0.198; in experiment [4] it was 0.239; in [5], 0.529; in [6], 0.596; in [7], 0.964. Moreover, the composite z-score in experiment [8] was 1.11; in experiment [9], 1.2; in experiment [10], -0.329; in experiment [11] it was 0.19; in experiment [13] it was 0.166; in experiment [14], 0.0736. Also, the composite z-score in experiment [15] was 0.88; in experiment [16], 3.4; in [17], 0.898; in experiment [18], 1.06; in [19] it was -0.285; in experiment [20], -0.307. Further, in [2], the z-score is -0.952. Moreover, the composite Z-score in [12] was 0.638 (inactive).
